# Reference: the supplement of paper PMC10127200
# Structures can show the parent of a compound that is named as a salt.
# Test system: HEPG2
# Assay: Euclidean distance of Cell Painting phenotypic profile (signed KS, 77 features) to DMSO centroid (dimensionless distance); higher = stronger phenotypic change vs DMSO (phenoactivity)
# Conditions: 48 h; 5 or 10 uM (library dependent)
# Method in brief: (§1)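 Stained cells were imaged confocally at 20X with 9 fields per well, after 48 h of exposure to library compounds at 10 or 5 uM (set by library; 0.1% DMSO final). The cells were five cancer lines and a healthy fibroblast line. From the images, Harmony extracted 77 features, each expressed as a signed Kolmogorov-Smirnov statistic relative to same-plate vehicle wells. Phenoactivity is measured as Euclidean distance to the median vehicle profile, using plate-position-corrected, correlation-weighted profiles averaged across replicates at the top dose.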
row,SMILES,Euclidean distance
1,CCNC1(c2cccs2)CCCCC1=O (centres undefined) [Tiletamine Hydrochloride],0.678
2,COc1cc(OC)c(OC)cc1C=O [Asaraldehyde],1.73
3,OC(c1ccccc1)(c1ccccc1)C1CCNCC1 [Azacyclonol],2.31
4,O=C1CCC[C@@H]2[C@H]3CCCN4CCC[C@@H](CN12)[C@@H]34 [(+)-Matrine],0.874
5,COc1ccc(CN2CCNCC2)c(OC)c1OC [Trimetazidine dihydrochloride],0.412
6,CC[C@H](C)[C@H]1O[C@]2(C=C[C@@H]1C)C[C@@H]1C[C@@H](C/C=C(\C)[C@@H](O[C@H]3C[C@H](OC)[C@@H](O[C@H]4C[C@H](OC)[C@@H](O)[C@H](C)O4)[C@H](C)O3)[C@@H](C)/C=C/C=C3\CO[C@@H]4[C@H](O)C(C)=C[C@@H](C(=O)O1)[C@]34O)O2.CO[C@H]1C[C@H](O[C@H]2[C@H](C)O[C@@H](O[C@@H]3/C(C)=C/C[C@@H]4C[C@@H](C[C@]5(C=C[C@H](C)[C@@H](C(C)C)O5)O4)OC(=O)[C@@H]4C=C(C)[C@@H](O)[C@H]5OC/C(=C\C=C\[C@@H]3C)[C@]54O)C[C@@H]2OC)O[C@@H](C)[C@@H]1O [Avermectin B1],1.38
7,C[C@]12N[C@H](Cc3ccccc31)c1ccccc12 [MK-801 (Dizocilpine)],1.41
8,CC(C)(C)c1cc(C=C(C#N)C#N)cc(C(C)(C)C)c1O [Tyrphostin 9],0.766
9,CCCN1C[C@H](CSC)C[C@@H]2c3cccc4[nH]cc(c34)C[C@H]21 [Pergolide mesylate],2.27
10,CN1[C@@H]2C[C@@H](OC(=O)[C@H](CO)c3ccccc3)C[C@H]1[C@@H]1O[C@@H]12 [Scopolamine HBr],0.391
11,C=CCN1CC[C@]23c4c5ccc(O)c4O[C@H]2C(=O)CC[C@@]3(O)[C@H]1C5 [Naloxone HCl],0.59
12,CCN(C)C(=O)Oc1cccc([C@H](C)N(C)C)c1 [Rivastigmine Tartrate],0.806
13,N#Cc1nn(-c2c(Cl)cc(C(F)(F)F)cc2Cl)c(N)c1[S+]([O-])C(F)(F)F (centres undefined) [Fipronil],0.591
14,COC(=O)C1=CCCN(C)C1 [Arecoline HBr],0.958
15,N[C@@H](Cc1ccc(N(CCCl)CCCl)cc1)C(=O)O [Melphalan],2.72
16,C[S+]([O-])CCCCN=C=S (centres undefined) [sulforaphane],2.6
17,Cc1ccc(-n2nccn2)c(C(=O)N2CCN(c3nc4cc(Cl)ccc4o3)CC[C@H]2C)c1 [Suvorexant (MK-4305)],2.25
18,COC(=O)C1=CCCN(C)C1 [Arecoline],0.762
19,CCN1CCN(C(=O)Cc2ccc(Nc3ncc(F)c(Nc4ccc(C(=O)Nc5ccccc5Cl)cc4)n3)cc2)CC1 [Aurora A Inhibitor I],4.52
20,CC(C)[C@]12O[C@H]1[C@@H]1O[C@]13[C@]1(O[C@H]1C[C@H]1C4=C(CC[C@@]13C)C(=O)OC4)[C@@H]2O [Triptolide (PG490)],2.73

# Test system: OVCAR4
# Assay: as above
# Conditions: 48 h; 5 or 10 uM (library dependent)
# Method in brief: as §1
row,SMILES,Euclidean distance
1,CN1[C@@H]2CC[C@H]1C[C@@H](OC(=O)C(CO)c1ccccc1)C2 (some centres undefined) [Atropine sulfate monohydrate],1.53
2,CN1CCN(c2nc3ccccc3nc2Cl)CC1,1.52
3,O=C([O-])C(Cl)Cl.[Na+] [Sodium dichloroacetate (DCA)],1.4
4,CC(Cc1ccc(O)cc1)NCC(O)c1cc(O)cc(O)c1 (centres undefined) [Fenoterol hydrobromide],0.781
5,CCC(COC(=O)c1cc(OC)c(OC)c(OC)c1)(c1ccccc1)N(C)C (centres undefined) [Trimebutine],0.747
6,O=C/C=C/c1ccccc1 [Cinnamaldehyde],0.848
7,COc1ccc2c(c1)[nH]c1c(C)nccc12 [Harmine hydrochloride],1.25
8,CC(=O)OCC1=C(C(=O)O)N2C(=O)[C@@H](N)[C@H]2SC1 [7-Aminocephalosporanic acid],0.832
9,CN1c2ccccc2C(NCCCCCCC(=O)O)c2ccc(Cl)cc2S1(=O)=O (centres undefined) [Tianeptine sodium],1.36
10,CCCN1C[C@H](CSC)C[C@@H]2c3cccc4[nH]cc(c34)C[C@H]21 [Pergolide Mesylate],1.71
11,CC[C@H]1[C@@H]2C[C@H]3[C@@H]4N(C)c5ccccc5[C@]45C[C@@H]([C@@H]2[C@H]5O)N3[C@@H]1O [Ajmaline],1.05
12,Cc1cccc(C)c1NC1=NCCCS1 [Xylazine],0.579
13,Cn1c(CCCC(=O)O)nc2cc(N(CCCl)CCCl)ccc21 [Bendamustine],0.732
14,C[C@@H]1CC[C@@]2(OC1)O[C@H]1C[C@H]3[C@@H]4CC=C5C[C@@H](O[C@@H]6O[C@H](CO)[C@@H](O[C@@H]7O[C@@H](C)[C@H](O)[C@@H](O)[C@H]7O)[C@H](O)[C@H]6O[C@@H]6O[C@@H](C)[C@H](O)[C@@H](O)[C@H]6O)CC[C@]5(C)[C@H]4CC[C@]3(C)[C@H]1[C@@H]2C [Dioscin],4.63
15,CCNC1(c2cccs2)CCCCC1=O (centres undefined) [Tiletamine Hydrochloride],1.75
16,COc1cc(OC)c(OC)cc1C=O [Asaraldehyde],1.06
17,OC(c1ccccc1)(c1ccccc1)C1CCNCC1 [Azacyclonol],3.18

row,SMILES,Euclidean distance
1,O=C1CCC[C@@H]2[C@H]3CCCN4CCC[C@@H](CN12)[C@@H]34 [(+)-Matrine],0.759
2,COc1ccc(CN2CCNCC2)c(OC)c1OC [Trimetazidine dihydrochloride],1.08
3,CC[C@H](C)[C@H]1O[C@]2(C=C[C@@H]1C)C[C@@H]1C[C@@H](C/C=C(\C)[C@@H](O[C@H]3C[C@H](OC)[C@@H](O[C@H]4C[C@H](OC)[C@@H](O)[C@H](C)O4)[C@H](C)O3)[C@@H](C)/C=C/C=C3\CO[C@@H]4[C@H](O)C(C)=C[C@@H](C(=O)O1)[C@]34O)O2.CO[C@H]1C[C@H](O[C@H]2[C@H](C)O[C@@H](O[C@@H]3/C(C)=C/C[C@@H]4C[C@@H](C[C@]5(C=C[C@H](C)[C@@H](C(C)C)O5)O4)OC(=O)[C@@H]4C=C(C)[C@@H](O)[C@H]5OC/C(=C\C=C\[C@@H]3C)[C@]54O)C[C@@H]2OC)O[C@@H](C)[C@@H]1O [Avermectin B1],1.76
4,C[C@]12N[C@H](Cc3ccccc31)c1ccccc12 [MK-801 (Dizocilpine)],1.23
5,CC(C)(C)c1cc(C=C(C#N)C#N)cc(C(C)(C)C)c1O [Tyrphostin 9],1.95
6,CCCN1C[C@H](CSC)C[C@@H]2c3cccc4[nH]cc(c34)C[C@H]21 [Pergolide mesylate],1.02
7,CN1[C@@H]2C[C@@H](OC(=O)[C@H](CO)c3ccccc3)C[C@H]1[C@@H]1O[C@@H]12 [Scopolamine HBr],1.01
8,C=CCN1CC[C@]23c4c5ccc(O)c4O[C@H]2C(=O)CC[C@@]3(O)[C@H]1C5 [Naloxone HCl],0.689
9,CCN(C)C(=O)Oc1cccc([C@H](C)N(C)C)c1 [Rivastigmine Tartrate],1.45
10,N#Cc1nn(-c2c(Cl)cc(C(F)(F)F)cc2Cl)c(N)c1[S+]([O-])C(F)(F)F (centres undefined) [Fipronil],0.894
11,COC(=O)C1=CCCN(C)C1 [Arecoline HBr],1.12
12,N[C@@H](Cc1ccc(N(CCCl)CCCl)cc1)C(=O)O [Melphalan],2.13
13,C[S+]([O-])CCCCN=C=S (centres undefined) [sulforaphane],1.58
14,Cc1ccc(-n2nccn2)c(C(=O)N2CCN(c3nc4cc(Cl)ccc4o3)CC[C@H]2C)c1 [Suvorexant (MK-4305)],0.979
15,COC(=O)C1=CCCN(C)C1 [Arecoline],0.957
16,CCN1CCN(C(=O)Cc2ccc(Nc3ncc(F)c(Nc4ccc(C(=O)Nc5ccccc5Cl)cc4)n3)cc2)CC1 [Aurora A Inhibitor I],3.43
17,CC(C)[C@]12O[C@H]1[C@@H]1O[C@]13[C@]1(O[C@H]1C[C@H]1C4=C(CC[C@@]13C)C(=O)OC4)[C@@H]2O [Triptolide (PG490)],3.81
